The values that follow come from PubChem BioAssay.

Values without a mark were called inactive. Active and inactive are the calls of the source.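 Rule for the calls, unless noted: active = mean inhibition over 43.08%, the solvent-only control mean plus 3 SD; inactive = the rest.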

Assay [1] addresses Nuclear receptor coactivator 3 (Homo sapiens) (UniProt Q9Y6Q9). In words: NCOA3 GAL4-fusion reporter inhibition – cell-based, luminescence, quadruplicate, confirmation (AID 588792).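 Note: 0% = DMSO treated cells and 100% = gossypol at 36 µM.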 The settings on record: HEK293 GAL4-SRC3 luciferase reporter, at 3.6 µM, hits give high values. In general terms: Reporter assays use an easily measured gene product as a stand-in for the process of interest.

The subject of assay [2] is transactivating tegument protein VP16 (Human herpesvirus 1), Gal4-VP16 luciferase reporter. In words: repression of VP16-driven luciferase reporter – cell-based, luminescence, high throughput, counter-screen for SRC3 inhibitor project (AID 588794; in the data active = inhibition above about 30%). As to conditions: mammalian cells, at 3.6 µM, hits give high values.

Chain of Nuclear receptor coactivator 3 (Homo sapiens) (Q9Y6Q9 whole entry, looked up, the tested form may be a part): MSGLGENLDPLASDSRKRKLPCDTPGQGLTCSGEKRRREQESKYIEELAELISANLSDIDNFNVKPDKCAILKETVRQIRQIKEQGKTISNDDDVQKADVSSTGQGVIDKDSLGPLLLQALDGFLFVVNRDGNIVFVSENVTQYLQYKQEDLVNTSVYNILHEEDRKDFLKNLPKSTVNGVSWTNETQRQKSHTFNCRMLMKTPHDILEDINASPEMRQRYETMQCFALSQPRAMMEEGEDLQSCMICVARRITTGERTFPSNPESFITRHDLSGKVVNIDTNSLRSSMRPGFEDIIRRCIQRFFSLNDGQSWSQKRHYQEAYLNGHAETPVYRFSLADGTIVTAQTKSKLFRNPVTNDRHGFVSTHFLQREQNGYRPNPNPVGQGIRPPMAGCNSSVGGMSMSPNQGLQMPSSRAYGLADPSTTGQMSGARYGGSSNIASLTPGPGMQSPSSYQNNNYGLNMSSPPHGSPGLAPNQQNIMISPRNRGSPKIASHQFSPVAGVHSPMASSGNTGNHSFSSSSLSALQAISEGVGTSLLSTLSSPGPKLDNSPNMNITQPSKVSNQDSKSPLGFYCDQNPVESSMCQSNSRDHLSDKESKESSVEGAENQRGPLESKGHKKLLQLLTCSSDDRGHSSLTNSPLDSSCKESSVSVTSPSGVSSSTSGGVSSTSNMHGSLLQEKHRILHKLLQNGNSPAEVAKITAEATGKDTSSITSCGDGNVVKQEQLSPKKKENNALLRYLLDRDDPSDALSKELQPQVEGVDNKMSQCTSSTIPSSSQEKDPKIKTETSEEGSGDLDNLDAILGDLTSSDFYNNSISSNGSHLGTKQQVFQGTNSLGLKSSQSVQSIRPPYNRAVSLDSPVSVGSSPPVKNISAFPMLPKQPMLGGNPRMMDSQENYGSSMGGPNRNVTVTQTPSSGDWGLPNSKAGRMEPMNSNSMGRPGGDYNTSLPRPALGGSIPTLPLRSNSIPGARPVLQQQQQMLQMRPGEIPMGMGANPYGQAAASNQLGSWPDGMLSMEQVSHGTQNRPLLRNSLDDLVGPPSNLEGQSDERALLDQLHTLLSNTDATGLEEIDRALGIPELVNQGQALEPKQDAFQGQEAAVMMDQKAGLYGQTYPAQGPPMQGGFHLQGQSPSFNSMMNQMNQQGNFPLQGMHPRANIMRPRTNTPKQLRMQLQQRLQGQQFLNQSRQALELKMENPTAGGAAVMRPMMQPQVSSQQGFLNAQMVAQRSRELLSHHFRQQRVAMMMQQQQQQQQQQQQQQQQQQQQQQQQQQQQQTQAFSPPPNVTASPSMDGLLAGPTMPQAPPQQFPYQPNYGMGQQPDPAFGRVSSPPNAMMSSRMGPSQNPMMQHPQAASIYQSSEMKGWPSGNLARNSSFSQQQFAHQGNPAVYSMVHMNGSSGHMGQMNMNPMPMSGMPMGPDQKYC

Turning to `O=c1cc(CNc2cc(C(F)(F)F)cc(C(F)(F)F)c2)nc2sccn12`, the inhibition (as a rule, the drop in the measured response relative to a control, in per cent) in assay [1] is 4.27%; in assay [2], 3.94%.
The corresponding values for `CCOC1=C2CN(S(=O)(=O)c3ccc(C)cc3)[C@H](c3ccc(CC)cc3)C[C@@H]2N(S(=O)(=O)c2ccc(C)cc2)[C@H](c2ccccc2)C1` are 10.9% and 35.4% (active).
The corresponding values for `COc1ccc(OC)c(N/C=C/C(=O)c2ccccc2)c1` are 44.8% (active) and 17.5%.
The corresponding values for `COC(=O)c1ccccc1-c1ccc(C(c2c(C)[nH][nH]c2=O)c2c(C)[nH][nH]c2=O)o1` are 22.8% and -7.34%.
Consider `COc1cccc(/C=C/C(=O)OCC(=O)N2CCCC2)c1OC`, for which the inhibition is -12.6% in assay [1] and -16% in assay [2].
The matching figures for `C=CCc1cccc(/C=N/NC(=O)CCC(=O)Nc2ccc(F)cc2)c1O`: 26.2% and 21.1%.
Consider `CCOc1ccc(N(CC)C(=O)Cc2c(C(=O)O)n(C)c3ccccc23)cc1`, for which the inhibition in assay [1] was -8.28%; in assay [2], 7.58%.
The matching figures for `CCCCCCCNC(=O)C1(CC2CC(c3ccc(Cl)cc3)=NO2)CCN(C(=O)c2cc(OCC)c(OCC)c(OCC)c2)CC1` (centres undefined): 20.9% and 0.73%.
Consider `O=C(CN1C(=O)c2ccccc2S1(=O)=O)c1ccc(F)cc1`, for which the figures for the inhibition in assay [1] and in assay [2] were -13.1% and 17.6%, respectively.
The corresponding values for `CCOc1c(Br)cc(CNC2CCCCCCC2)cc1OC` are -5.01% and -0.26%.
For `Clc1ccc(SCc2cc(N3CCOCC3)nc(-c3ccccn3)n2)cc1`, the inhibition was -5.99% in assay [1] and 1.33% in assay [2].
As for `O=C(N/N=C/c1cc(Cl)ccc1O)c1ccncc1`, the inhibition is 16.7% in assay [1] and 35.7% (active) in assay [2].
The matching figures for `CC1CCCC=CC2CC(OC(=O)CN(C)C)CC2C(O)C=CC(=O)O1` (centres undefined): 65.1% (active) and 71.2% (active).
The matching figures for `Nc1ccccc1-c1ccc([N+](=O)[O-])cc1`: 5.58% and 33.1% (active).
The matching figures for `CC(=O)c1cccc(NC(=O)Nc2ccc3c(c2)N(C)C(=O)CS3)c1`: 32.7% and 3.54%.
For the compound `O=C(N/N=C/c1cc(Br)ccc1O)c1cccc(N2CCCC2=O)c1`, the inhibition in assay [1] was 1.45%; in assay [2], 30.7% (active).
In the case of `CCOC(=O)c1c(C)[nH]c2c1-c1ccccc1C(=O)C2=O`, the values for the inhibition in assay [1] and in assay [2] were 95.1% (active) and 91.5% (active), respectively.
